PubChem BioAssay
Active and inactive are the calls of the source.

Columns and labels:
[1] = resazurin metabolic signal in HepG2 cells – cell-based, resazurin fluorescence, 24 h, PK04 Diversity Set, profiling panel (AID 1172); settings: HepG2 viability, higher = more signal; further: test concentration not given here
[2] = budding yeast growth changes without added modifier – OD600, strain BY4716, 24 h, basal condition, primary screen (AID 1173); settings: S. cerevisiae BY4716 growth, OD600, 24 h; higher = more signal, called active from +8 up or from −8 down
[3] = viability profiling in MM1S myeloma cells – cell-based, resazurin fluorescence, basal, 24 h, PK04 Diversity Set, profiling panel (AID 1174); settings: higher = more signal, called active from +8 up or from −8 down;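 further: MM1S multiple myeloma cell line; test concentration not given here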
[4] = molecular target: Dihydroorotate dehydrogenase (quinone), mitochondrial (Plasmodium falciparum (isolate 3D7)) (UniProt Q08210); experiment: inhibition of P. falciparum DHODH – biochemical, C-terminal His tag, absorbance 600 nm, primary screen (AID 1175); settings: PfDHODH enzyme, DCIP absorbance 600 nm; higher = more signal, called active from +8 up or from −8 down;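 further: recombinant parasite enzyme with a five histidine tag at its C terminus; test concentration not given here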
Sequence of Dihydroorotate dehydrogenase (quinone), mitochondrial (Plasmodium falciparum (isolate 3D7)) (Q08210 whole entry, looked up): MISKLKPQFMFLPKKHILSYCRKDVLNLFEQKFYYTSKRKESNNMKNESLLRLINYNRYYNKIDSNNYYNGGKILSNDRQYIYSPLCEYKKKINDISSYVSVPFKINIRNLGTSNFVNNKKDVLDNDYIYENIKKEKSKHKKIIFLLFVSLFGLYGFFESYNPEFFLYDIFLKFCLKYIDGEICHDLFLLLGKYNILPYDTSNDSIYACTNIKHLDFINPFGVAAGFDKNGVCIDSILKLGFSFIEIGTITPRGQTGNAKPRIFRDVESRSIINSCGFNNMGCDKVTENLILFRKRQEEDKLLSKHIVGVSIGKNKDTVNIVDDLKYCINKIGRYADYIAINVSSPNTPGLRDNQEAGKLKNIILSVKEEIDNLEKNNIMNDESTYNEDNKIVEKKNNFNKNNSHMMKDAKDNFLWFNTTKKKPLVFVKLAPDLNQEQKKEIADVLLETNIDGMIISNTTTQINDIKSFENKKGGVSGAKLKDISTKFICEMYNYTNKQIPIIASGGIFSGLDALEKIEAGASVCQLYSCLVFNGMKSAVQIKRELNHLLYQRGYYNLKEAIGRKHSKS

[5] = growth modulation of vineyard yeast isolate – strain RM11-1a, OD600, basal, 24 h, primary screen (AID 1177);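 further: cultures grown under basal conditions with no added stressor; test concentration not given here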; settings: S. cerevisiae RM11-1a growth, OD600, 24 h; higher = more signal, called active from +8 up or from −8 down
[6] = growth of efflux-deficient E. coli DRC39 – strain DRC39, OD650, 24 h, E. coli filamentation inducers, primary screen (AID 1178);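 further: growth measured as culture turbidity by optical density at 650 nm; test concentration not given here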; settings: E. coli DRC39 acrAB, higher = more signal, called active from +8 up or from −8 down
[7] = growth of efflux-deficient E. coli DRC39 – strain DRC39, OD650, 48 h, E. coli filamentation inducers, primary screen (AID 1179);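 further: screen aims at cell division blockers that make cells filament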; settings: E. coli DRC39 delta-acrAB growth, higher = more signal, called active from +8 up or from −8 down
[8] = viability profiling in RPMI8226 myeloma cells – cell-based, resazurin fluorescence, basal, 24 h, PK04 Diversity Set, profiling panel (AID 1180); settings: higher = more signal;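 further: RPMI8826 multiple myeloma cell line at 5000 cells per well; test concentration not given here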
[9] = molecular target: E3 ubiquitin-protein ligase XIAP (Homo sapiens) (UniProt P98170); experiment: small molecules binding XIAP protein – biophysical, small-molecule microarray, fluorescence 635 nm, primary screen (AID 1181); settings: higher = more signal;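 further: score merges 667 nm emission and signal to noise over triplicate slides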
Sequence of E3 ubiquitin-protein ligase XIAP (Homo sapiens) (P98170 whole entry, looked up): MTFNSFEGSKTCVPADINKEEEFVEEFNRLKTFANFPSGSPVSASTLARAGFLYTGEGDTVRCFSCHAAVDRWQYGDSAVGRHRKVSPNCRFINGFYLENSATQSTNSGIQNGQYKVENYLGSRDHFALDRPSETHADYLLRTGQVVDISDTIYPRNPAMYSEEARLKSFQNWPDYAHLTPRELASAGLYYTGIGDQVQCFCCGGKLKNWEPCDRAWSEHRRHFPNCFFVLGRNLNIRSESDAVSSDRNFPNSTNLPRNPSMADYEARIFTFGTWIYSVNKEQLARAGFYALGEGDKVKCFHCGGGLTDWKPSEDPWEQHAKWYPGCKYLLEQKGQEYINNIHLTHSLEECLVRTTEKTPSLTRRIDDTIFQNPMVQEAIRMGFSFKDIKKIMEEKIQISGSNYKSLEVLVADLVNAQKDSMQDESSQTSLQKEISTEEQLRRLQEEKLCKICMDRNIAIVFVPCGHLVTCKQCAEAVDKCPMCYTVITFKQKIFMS

SMILES | z-score [1] | z-score [2] | z-score [3] | composite z-score [4] | z-score [5] | z-score [6] | z-score [7] | z-score [8] | composite z-score [9]
COc1ccc(CCNC(=O)[C@@]2(c3ccc([N+](=O)[O-])cc3)CC(=O)N(C(C)C)[C@@H]2c2ccc(CO)cc2)cc1 | 0.483 | -1.12 (inactive) | 1.56 (inactive) | -0.704 (inactive) | -1.28 (inactive) | 0.793 (inactive) | 0.479 (inactive) | 1.19 | -0.154
O=C(NCc1ccccc1)[C@@]1(CCS(=O)(=O)c2ccccc2)COC(c2ccc(OCCCO)cc2)=N1 | 0.929 | 0.0648 (inactive) | -0.12 (inactive) | -0.297 (inactive) | 1.52 (inactive) | 2.95 (inactive) | 1.9 (inactive) | -0.0092 | 0.272
Cc1ccc(S[C@]2(C(=O)NCCCN(C)C)CC(=O)N(C3CCCCC3)[C@@H]2c2ccc(CO)cc2I)cc1 | -1.37 | -2.6 (inactive) | -7.69 (inactive) | 0.895 (inactive) | 1.25 (inactive) | -0.0999 (inactive) | -0.737 (inactive) | -5.11 | -0.0636
CO[C@H]1COC(=O)[C@@H](Cc2ccccc2)NC(=O)[C@@H](C)COC(=O)CC=C[C@@H]1C | 0.344 | -1.14 (inactive) | 1.1 (inactive) | 0.0602 (inactive) | -0.213 (inactive) | 1.24 (inactive) | 0.639 (inactive) | 0.763 | 0.785
C[C@@H]1C=CCC(=O)OC[C@H]2O[C@@H](C=C[C@@H]2O)[C@H](C)C=CCC(=O)OC[C@H]2O[C@H]1C=C[C@@H]2O | -0.269 | -2.13 (inactive) | 0.689 (inactive) | -3.68 (inactive) | -2.89 (inactive) | 0.552 (inactive) | -1.41 (inactive) | 0.807 | -0.039
[N-]=[N+]=NCc1ccccc1C[C@@]1(C(=O)N2CCOCC2)N=C(c2ccc(OCCCO)cc2)O[C@@H]1c1ccccc1N=[N+]=[N-] | 0.164 | -1.37 (inactive) | -1.22 (inactive) | 0.503 (inactive) | 1.12 (inactive) | 2.06 (inactive) | 0.612 (inactive) | -1.62 | 0.152
COc1ccc(-c2ccccc2[C@@H]2N[C@H](C(=O)O)CC[C@H]2C)cc1 | 0.0637 | -0.611 (inactive) | 1.37 (inactive) | 0.577 (inactive) | 0.649 (inactive) | -0.892 (inactive) | 0.0279 (inactive) | 1.61 | -0.113
C=C(COC)/C(=C/C[C@@H](OC(C)=O)c1cccc(OCCO)c1)c1cc(C(=O)OC)ccc1OC | 1.21 | -1.57 (inactive) | 0.49 (inactive) | -0.733 (inactive) | -0.489 (inactive) | 2.1 (inactive) | 1.47 (inactive) | 0.938 | 0.155
CC/C=C/C(=O)N(C[C@@H]1CCCO1)[C@@H]1CC(C(=O)NCCO)=C[C@H](Oc2c(I)cc(CO)cc2OC)[C@H]1O | 1.42 | -2.91 (inactive) | 1.08 (inactive) | -0.288 (inactive) | -2.02 (inactive) | 2.39 (inactive) | 1.03 (inactive) | 0.209 | -0.117
CCOC(=O)C[C@H]1[C@H](OC(=O)Cc2ccc3c(c2)OCO3)[C@@H](NC(=O)CC(C)C)c2cc(OCCCO)ccc2N1C(=O)c1ccccc1 | 1.05 | -1.05 (inactive) | 0.548 (inactive) | 0.679 (inactive) | -0.606 (inactive) | 2.13 (inactive) | 1.65 (inactive) | 0.458 | 0.0015
Cc1ccc(N2C(=O)c3ccccc3[C@](C)(C(=O)O)[C@@H]2c2ccc(CO)cc2)nc1 | 0.522 | -0.0489 (inactive) | 1.28 (inactive) | 0.217 (inactive) | 0.826 (inactive) | 0.826 (inactive) | 0.396 (inactive) | 1.27 | -0.0641
CC(C)N1CC=CC23O[C@@H]4/C=C\CCCOC(=O)C4[C@H]2C(=O)N(CCCCCO)[C@@H]3C1=O (some centres not stated) | 0.46 | -1.08 (inactive) | 1.35 (inactive) | 0.623 (inactive) | -0.354 (inactive) | 1.26 (inactive) | 1.29 (inactive) | 1.13 | 0.973
COCCOC(=O)N1C(=O)[C@@]2(c3cc(C#CCNC(N)=O)ccc31)[C@H](c1ccc(OCCO)cc1)N1[C@H](c3ccccc3)[C@H](c3ccccc3)OC(=O)[C@H]1[C@@H]2C(=O)Nc1nc2ccccc2s1 | -0.265 | 0.846 (inactive) | 1.48 (inactive) | 0.665 (inactive) | 2.46 (inactive) | 0.24 (inactive) | 0.782 (inactive) | 1.3 | 0.0472
C/C(=N\O)C(=O)NCCCCCNC(=O)OCc1ccccc1 | 1.09 | -2.13 (inactive) | -0.158 (inactive) | -0.4 (inactive) | -0.608 (inactive) | 2.59 (inactive) | 1.43 (inactive) | 0.73 | -0.258
COCCCNC(=O)[C@@]1(Sc2ccc(C)cc2)CC(=O)N(Cc2cc(C(F)(F)F)cc(C(F)(F)F)c2)[C@@H]1c1ccc(CO)cc1I | -0.125 | -3.95 (inactive) | -2.01 (inactive) | -0.625 (inactive) | -2.16 (inactive) | 0.818 (inactive) | 0.328 (inactive) | -1.2 | 0.0425
COc1ccc([Si](C)(C)[C@H]2[C@H](CCO)O[C@@]3(C(=O)N(Cc4ccc(N5CCCCC5=O)cc4)c4ccccc43)[C@@H]2C)cc1 | -1.69 | -1.07 (inactive) | -7.58 (inactive) | -5.37 (inactive) | 2 (inactive) | 2.18 (inactive) | -0.0822 (inactive) | -2.73 | 0.0223
CO[C@@H]1COC(=O)[C@H](COCc2ccccc2)NC(=O)CC=C[C@@H](C)[C@H](OC)COC(=O)[C@H](COCc2ccccc2)NC(=O)CC=C[C@H]1C | 0.784 | -0.173 (inactive) | 1.28 (inactive) | 0.946 (inactive) | 0.371 (inactive) | 2.23 (inactive) | -0.0924 (inactive) | 0.415 | 0.378
C=C[C@H](OC)[C@@H](OC(=O)Nc1ccc(SC)cc1)c1ccc(OC)c(O)c1 | 1.06 | -1.14 (inactive) | 0.7 (inactive) | -0.768 (inactive) | -1.55 (inactive) | 1.51 (inactive) | 1.93 (inactive) | 0.933 | -0.0773
CO[C@H]1COC(=O)[C@@H](C)COC(=O)[C@H](Cc2ccccc2)NC(=O)CC=C[C@H]1C | 0.495 | -1.05 (inactive) | 1.06 (inactive) | 0.234 (inactive) | -1.48 (inactive) | 0.586 (inactive) | 0.274 (inactive) | 0.794 | -0.0293
CCOC(=O)C[C@H]1[C@H](OC(=O)c2ccccc2-c2ccccc2)[C@@H](NC(=O)C2CCCCC2)c2cc(OCCCO)ccc2N1C(=O)c1ccccc1 | -0.206 | -0.686 (inactive) | 0.609 (inactive) | 0.684 (inactive) | 1.33 (inactive) | 2.32 (inactive) | 1.37 (inactive) | 0.737 | -0.0351
COc1cc([C@@H]2N[C@H](C(=O)O)Cc3c2[nH]c2ccccc32)cc(OC)c1OC | 0.384 | -0.61 (inactive) | 1.39 (inactive) | -1.7 (inactive) | -0.8 (inactive) | -0.105 (inactive) | 0.197 (inactive) | 1.03 | -0.227
O=C1c2ccccc2[C@](Cc2ccccc2I)(C(=O)NCc2ccccc2)[C@H](c2ccc(CO)cc2)N1Cc1ccccc1C(F)(F)F | 0.716 | -0.712 (inactive) | 1.32 (inactive) | 0.309 (inactive) | 0.758 (inactive) | 0.0438 (inactive) | 0.0442 (inactive) | 1.21 | -0.17
COc1cc(CO)cc(I)c1O[C@H]1C=C(C(=O)NCCO)C[C@@H](NCCc2c[nH]c3ccccc23)[C@@H]1O | 0.507 | -8.04 (active) | 0.221 (inactive) | 1.23 (inactive) | 0.216 (inactive) | 2.21 (inactive) | -0.41 (inactive) | 0.848 | -0.242
